In PubChem BioAssay (Tox21):
Where “and” joins values, the source holds several entries; their conditions need not be identical. Equal entries are not always repeated. Records with an inconclusive call do not appear. Where a structure was tested more than once in an assay, its records may differ in their call. Calls of active or inactive are those of the source. Unless noted, the call rests on the fitted dose curve; in most records, active means well fitted curve in the direction sought with a large enough effect in the repeat runs; inconclusive means weak or mixed curves; inactive means no such curve, though single readings can be large; an effect the other way counts as inactive or inconclusive.

Experiments:
[1] = biological target: Aryl hydrocarbon receptor (Homo sapiens) (UniProt P35869); test: qHTS assay to identify small molecule that activate the aryl hydrocarbon receptor (AhR) signaling pathway (AID 743085); further: nearly all actives have a fitted effect of over 15% in size; further: potency means the concentration at half of the fitted maximal effect;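 on activation: HG2L7.5c1 human HepG2 liver cells with stably integrated DRE-driven firefly reporter; series mostly up to about 70 µM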
In short: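 24 h compound exposure, 37C, HepG2-derived HG2L7.5c1 cells with DRE-responsive luciferase. Readouts: fluorescence viability, then luminescence at room temperature after 30 min.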

[2] = qHTS assay to identify small molecule that activate the aryl hydrocarbon receptor (AhR) signaling pathway - cell viability counter screen (AID 743086); further: nearly all actives have a fitted effect of over 45% in size; further: potency means the concentration at half of the fitted maximal effect
In short: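 HepG2-AhR-luc (HG2L7.5c1) cells, 4000/well, treated 24 h at 37 C with compound; viability measured as CellTiter-Fluor fluorescence after 30 min in the same wells as the luciferase read.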

[3] = biological target: Peroxisome proliferator-activated receptor gamma (Homo sapiens) (UniProt P37231); test: qHTS assay to identify small molecule agonists of the peroxisome proliferator-activated receptor gamma (PPARg) signaling pathway (AID 743094; active means well fitted activation curve with a large enough effect in the signal ratio in the repeat runs, not every such curve was filed as active; the % refers to the signal ratio)
In short: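 Beta-lactamase FRET fluorescence was the read-out after a 1 h room-temperature substrate step, following 17 h compound treatment at 37C of HEK293H cells expressing a UAS-driven bla reporter responsive to PPARg.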

[4] = biological target: Peroxisome proliferator-activated receptor gamma (Homo sapiens) (UniProt P37231); test: qHTS assay to identify small molecule antagonists of the peroxisome proliferator-activated receptor gamma (PPARg) signaling pathway (AID 743191; calls by dose curve; further: series mostly up to about 63 µM; nearly all actives have a fitted effect of over 30% in size)
In short: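 GeneBLAzer PPARg UAS-bla HEK293H cells, 5 h post-plating, exposed to compounds 17 h at 37C. LiveBLAzer B/G FRET substrate added for 1 h at room temperature; beta-lactamase reporter read by fluorescence intensity.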

[5] = qHTS assay to identify small molecule antagonists of the peroxisome proliferator-activated receptor gamma (PPARg) signaling pathway - cell viability counter screen (AID 743194); conditions: Potency: co-treated with 50 nM rosiglitazone; further: nearly all actives have a fitted effect of over 55% in size; further: potency means the concentration at half of the fitted maximal effect
In short: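 Cytotoxicity counter screen in PPARg-bla HEK293H cells, same wells as reporter assay. Compounds plus 50 nM rosiglitazone (final) for 17 h at 37 C, then viability read by CellTiter-Glo luminescence.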

[6] = qHTS assay for small molecule agonists of the antioxidant response element (ARE) signaling pathway - cell viability counter screen (AID 743203; calls by dose curve; further: nearly all actives have a fitted effect of over 55% in size; further: potency means the concentration at half of the fitted maximal effect)
In short: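 HepG2 cells carrying ARE-driven beta-lactamase; 2,000 cells/well; 5 hrs plating; compound pinned from DMSO; 16 hrs 37C/5% CO2; CellTiter-Glo added; 30 min RT; luminescence.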

[7] = qHTS assay for small molecule activators of the heat shock response signaling pathway - cell viability counter screen (AID 743209); further: nearly all actives have a fitted effect of over 50% in size
In short: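 Luminescence from CellTiter-Glo, added after the beta-lactamase FRET read, gave the viability signal. Cells were HSE-bla HeLa treated with DMSO-dissolved compounds for 5 h at 37 C following overnight plating.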

[8] = qHTS assay for small molecule activators of the heat shock response signaling pathway (AID 743210; active means well fitted activation curve with a large enough effect in the signal ratio in the repeat runs, with a control signal flat, not every such curve was filed as active; the % refers to the signal ratio; further: series mostly up to about 63 µM)
In short: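 HSE-bla HeLa cells (beta-lactamase reporter under heat shock response elements), plated overnight, then exposed to compounds 5 h at 37 C; LiveBLAzer B/G FRET substrate added, 2.5 h at room temperature, fluorescence intensity read.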

[9] = qHTS assay to identify small molecule agonists of the peroxisome proliferator-activated receptor delta (PPARd) signaling pathway - cell viability counter screen (AID 743211); further: nearly all actives have a fitted effect of over 55% in size; further: potency means the concentration at half of the fitted maximal effect
In short: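 Luminescent ATP viability assay (CellTiter-Glo, 30 min RT) in UAS-bla HEK293H cells carrying the PPAR delta reporter construct, 3000 cells/well, after a 17 h compound treatment at 37 C.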

[10] = biological target: Peroxisome proliferator-activated receptor delta (Homo sapiens) (UniProt Q03181); test: qHTS assay to identify small molecule antagonists of the peroxisome proliferator-activated receptor delta (PPARd) signaling pathway (AID 743215; active means well fitted inhibition curve with a large enough effect in the signal ratio in the repeat runs, not every such curve was filed as active; the % refers to the signal ratio;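 further: cells stimulated with agonist L165041 at 300 nM final during compound exposure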; further: potency means the concentration at half of the fitted maximal effect)
In short: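 Read-out is beta-lactamase FRET fluorescence, measured 2 h after substrate addition at room temperature. Beforehand, UAS-bla HEK293H cells carrying the PPARd reporter were exposed to compounds with L165041 at 300 nM final for 17 h at 37 C.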

[11] = qHTS assay to identify small molecule agonists of the farnesoid-X-receptor (FXR) signaling pathway - cell viability counter screen (AID 743218); further: nearly all actives have a fitted effect of over 45% in size; further: potency means the concentration at half of the fitted maximal effect
In short: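 HEK 293T FXR-bla cells; 5 h pre-incubation, 16 h compound exposure at 37 C; LiveBLAzer substrate 2 h RT, then CellTiter-Glo 30 min RT, luminescence.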

[12] = qHTS assay to identify small molecule antagonists of the farnesoid-X-receptor (FXR) signaling pathway - cell viability counter screen (AID 743221; active means well fitted cell-killing curve with a large enough effect in the repeat runs, not every such curve was filed as active; further: nearly all actives have a fitted effect of over 50% in size)
In short: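 In GeneBLAzer FXR-UAS-bla HEK 293T cells stimulated with 50 uM chenodeoxycholic acid (final), compounds acted for 16 h at 37 C. Viability was assessed afterwards by CellTiter-Glo luminescence.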

[13] = biological target: Vitamin D3 receptor (Homo sapiens) (UniProt P11473); test: qHTS assay to identify small molecule agonists of the vitamin D receptor (VDR) signaling pathway (AID 743222; calls by dose curve)
In short: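 VDR-bla cells, 2,000/well; 4 h preincubation 37C; cpd (DMSO) 16 h; LiveBLAzer B/G substrate 2 h RT; fluorescence intensity read.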

[14] = qHTS assay to identify small molecule agonists of the vitamin D receptor (VDR) signaling pathway - cell viability counter screen (AID 743224); further: nearly all actives have a fitted effect of over 50% in size; further: potency means the concentration at half of the fitted maximal effect
In short: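 Luminescence from CellTiter-Glo, read after 30 min at room temperature, reports viability of VDR-bla cells treated with compounds for 16 h at 37C in the wells used for the beta-lactamase FRET read.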

[15] = qHTS assay for small molecule agonists of the antioxidant response element (ARE) signaling pathway (AID 743202; active means well fitted activation curve with a large enough effect in the signal ratio in the repeat runs, not every such curve was filed as active; the % refers to the signal ratio; further: potency means the concentration at half of the fitted maximal effect)
In short: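 ARE-bla HepG2 cells (beta-lactamase reporter under the antioxidant response element), plated 5 hours, then exposed to compounds 16 hours at 37 C. LiveBLAzer B/G FRET substrate added for 2 hours at room temperature; fluorescence intensity read.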

[16] = biological target: Peroxisome proliferator-activated receptor delta (Homo sapiens) (UniProt Q03181); test: qHTS assay to identify small molecule agonists of the peroxisome proliferator-activated receptor delta (PPARd) signaling pathway (AID 743212; calls by dose curve)
In short: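 GeneBLAzer UAS-bla HEK293H cells carrying a PPARδ construct were exposed to compounds at 37 °C. Beta-lactamase activity was read by FRET fluorescence after 2 h at room temperature with LiveBLAzer B/G substrate.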

[17] = biological target: Bile acid receptor (Homo sapiens) (UniProt Q96RI1); test: qHTS assay to identify small molecule antagonists of the farnesoid-X-receptor (FXR) signaling pathway (AID 743217; active means well fitted inhibition curve with a large enough effect in the signal ratio in the repeat runs, not every such curve was filed as active; the % refers to the signal ratio)
In short: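 HEK 293T FXR-UAS-bla, 5000 cells/well; compound + CDCA 50 uM final; 16 h, 37 °C; B/G FRET substrate 2 h RT; fluorescence.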

[18] = biological target: Bile acid receptor (Homo sapiens) (UniProt Q96RI1); test: qHTS assay to identify small molecule agonists of the farnesoid-X-receptor (FXR) signaling pathway (AID 743220; active means well fitted activation curve with a large enough effect in the signal ratio in the repeat runs, not every such curve was filed as active; the % refers to the signal ratio)
In short: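 Beta-lactamase reporter under UAS control in GeneBLAzer FXR HEK 293T cells (5000/well) measured with LiveBLAzer FRET substrate after 2 h at room temperature. Compound exposure lasted 16 h at 37C.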

[19] = qHTS assay to identify small molecule antagonists of the peroxisome proliferator-activated receptor delta (PPARd) signaling pathway - cell viability counter screen (AID 743213); further: nearly all actives have a fitted effect of over 50% in size; further: potency means the concentration at half of the fitted maximal effect
In short: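 HEK293H cells with the PPARd UAS-bla reporter, co-treated 17 h at 37 C with compounds and L165041 (300 nM final), were lysed with CellTiter-Glo. Luminescence indicated viable cell content.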

[20] = biological target: Vitamin D3 receptor (Homo sapiens) (UniProt P11473); test: qHTS assay to identify small molecule antagonists of the vitamin D receptor (VDR) signaling pathway (AID 743223; active means well fitted inhibition curve with a large enough effect in the signal ratio in the repeat runs, not every such curve was filed as active; the % refers to the signal ratio)
In short: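 Agonist 1alpha,25-dihydroxyvitamin D3 (3 nM in well) was added with each compound to VDR-bla cells preincubated 4 h. Cells stood 16 h at 37C, then FRET substrate 2 h at room temperature; fluorescence intensity recorded.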

Measured: Potency
On the % scale 0 is the no-effect control and ±100 the full control effect.

Bile acid receptor (Homo sapiens), sequence (Q96RI1 whole entry, looked up): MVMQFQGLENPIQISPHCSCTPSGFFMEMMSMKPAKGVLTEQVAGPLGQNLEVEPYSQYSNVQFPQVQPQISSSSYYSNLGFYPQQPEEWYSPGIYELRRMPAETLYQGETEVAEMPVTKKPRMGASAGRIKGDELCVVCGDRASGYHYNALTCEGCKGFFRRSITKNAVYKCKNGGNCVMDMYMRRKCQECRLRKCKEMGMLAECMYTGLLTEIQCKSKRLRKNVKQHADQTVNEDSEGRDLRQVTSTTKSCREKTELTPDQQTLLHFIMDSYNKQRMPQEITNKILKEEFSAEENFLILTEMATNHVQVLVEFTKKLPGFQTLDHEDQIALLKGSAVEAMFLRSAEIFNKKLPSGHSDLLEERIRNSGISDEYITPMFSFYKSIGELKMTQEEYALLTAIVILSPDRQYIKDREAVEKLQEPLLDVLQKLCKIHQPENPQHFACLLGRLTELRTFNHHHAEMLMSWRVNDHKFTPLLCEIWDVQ
Vitamin D3 receptor (Homo sapiens), sequence (P11473 whole entry, looked up): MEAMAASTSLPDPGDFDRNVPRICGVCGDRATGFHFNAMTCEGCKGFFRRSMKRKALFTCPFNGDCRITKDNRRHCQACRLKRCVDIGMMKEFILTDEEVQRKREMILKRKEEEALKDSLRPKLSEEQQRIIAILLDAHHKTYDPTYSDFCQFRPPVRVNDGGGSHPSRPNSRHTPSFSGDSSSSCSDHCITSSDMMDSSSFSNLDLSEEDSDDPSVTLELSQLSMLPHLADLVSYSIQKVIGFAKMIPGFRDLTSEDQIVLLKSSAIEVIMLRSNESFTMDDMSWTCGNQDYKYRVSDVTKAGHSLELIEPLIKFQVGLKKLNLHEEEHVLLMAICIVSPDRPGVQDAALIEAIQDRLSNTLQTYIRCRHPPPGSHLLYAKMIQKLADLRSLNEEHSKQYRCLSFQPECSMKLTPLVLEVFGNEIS
Aryl hydrocarbon receptor (Homo sapiens), sequence (P35869 whole entry, looked up): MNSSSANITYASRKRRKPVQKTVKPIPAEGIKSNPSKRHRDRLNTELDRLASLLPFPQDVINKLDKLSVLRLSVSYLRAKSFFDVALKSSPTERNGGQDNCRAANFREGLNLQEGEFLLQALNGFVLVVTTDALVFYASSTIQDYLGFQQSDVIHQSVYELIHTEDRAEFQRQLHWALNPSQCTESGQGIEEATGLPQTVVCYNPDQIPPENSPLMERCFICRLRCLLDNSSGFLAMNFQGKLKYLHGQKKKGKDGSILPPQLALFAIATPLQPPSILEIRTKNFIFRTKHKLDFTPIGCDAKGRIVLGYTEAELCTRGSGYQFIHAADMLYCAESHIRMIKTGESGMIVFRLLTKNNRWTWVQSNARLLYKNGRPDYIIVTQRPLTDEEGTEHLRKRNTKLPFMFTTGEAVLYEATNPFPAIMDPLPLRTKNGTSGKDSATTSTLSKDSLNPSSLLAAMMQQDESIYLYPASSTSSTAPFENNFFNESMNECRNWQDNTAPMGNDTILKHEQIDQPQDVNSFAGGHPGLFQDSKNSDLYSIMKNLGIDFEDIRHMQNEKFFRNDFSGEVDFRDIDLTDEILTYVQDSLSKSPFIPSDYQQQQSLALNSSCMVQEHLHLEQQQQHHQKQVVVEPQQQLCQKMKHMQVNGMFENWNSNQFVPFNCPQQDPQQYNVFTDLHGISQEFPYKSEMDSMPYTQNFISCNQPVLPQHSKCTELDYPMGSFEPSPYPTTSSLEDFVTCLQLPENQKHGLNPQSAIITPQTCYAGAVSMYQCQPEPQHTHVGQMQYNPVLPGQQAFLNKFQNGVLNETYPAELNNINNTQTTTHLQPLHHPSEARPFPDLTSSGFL
Peroxisome proliferator-activated receptor delta (Homo sapiens), sequence (Q03181 whole entry, looked up): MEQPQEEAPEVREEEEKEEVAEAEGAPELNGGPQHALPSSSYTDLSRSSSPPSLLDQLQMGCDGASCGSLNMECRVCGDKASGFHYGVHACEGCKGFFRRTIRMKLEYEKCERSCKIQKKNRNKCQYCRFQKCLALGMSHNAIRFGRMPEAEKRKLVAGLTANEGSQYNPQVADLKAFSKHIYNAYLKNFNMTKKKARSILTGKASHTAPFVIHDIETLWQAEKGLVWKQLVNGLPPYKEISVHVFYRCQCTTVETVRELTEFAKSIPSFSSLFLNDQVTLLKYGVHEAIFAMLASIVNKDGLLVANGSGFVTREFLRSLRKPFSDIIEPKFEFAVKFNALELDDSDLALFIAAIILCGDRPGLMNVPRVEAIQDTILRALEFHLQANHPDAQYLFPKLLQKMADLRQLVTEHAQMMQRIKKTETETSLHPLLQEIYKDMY
Peroxisome proliferator-activated receptor gamma (Homo sapiens), sequence (P37231 whole entry, looked up): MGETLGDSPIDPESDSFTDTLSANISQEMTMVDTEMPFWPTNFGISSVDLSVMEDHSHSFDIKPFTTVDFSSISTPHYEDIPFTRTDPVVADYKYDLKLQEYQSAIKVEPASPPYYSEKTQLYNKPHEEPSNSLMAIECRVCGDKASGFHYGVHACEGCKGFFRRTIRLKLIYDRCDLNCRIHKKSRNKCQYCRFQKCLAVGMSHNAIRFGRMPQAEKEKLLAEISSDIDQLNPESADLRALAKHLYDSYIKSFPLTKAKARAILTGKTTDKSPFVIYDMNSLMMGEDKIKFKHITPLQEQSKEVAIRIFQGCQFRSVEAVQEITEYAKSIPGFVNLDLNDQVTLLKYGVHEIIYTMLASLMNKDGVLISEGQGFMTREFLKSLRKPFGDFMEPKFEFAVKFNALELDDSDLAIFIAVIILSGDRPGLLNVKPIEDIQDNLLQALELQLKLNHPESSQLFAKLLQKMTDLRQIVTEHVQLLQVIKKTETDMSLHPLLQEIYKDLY

CC(C)(N)Cc1ccc(Cl)cc1
not listed: [15] | [16] | [17] | [18] | [19] | [20]
inactive: all other assays above

Cc1ccc(Cl)c(O)c1
not listed: [4] | [19] | [20]
inactive: all other assays above

O=C1C2CC=CCC2C(=O)N1SC(Cl)(Cl)Cl (stereo not given)
inactive: [1] | [3] | [7] | [16] | [13] | [20]
inactive and 21.5 µM (active): [11]
inactive and 42.6 µM (active): [2]
inactive and 10.8 µM (active): [9]
active: [5] 3.83 µM
inactive and 23.9 µM (active): [6]
inactive and 12.1 µM (active): [19]
inactive and 6.81 µM (active): [14]

O=C(Cl)C(Cl)Cl
not listed: [4] | [17] | [18]
inactive: all other assays above

OP(O)c1ccccc1
not listed: [4] | [13] | [16]
inactive: all other assays above

O=P(O)(O)CN(CP(=O)(O)O)CP(=O)(O)O
not listed: [4] | [17] | [18]
inactive: all other assays above

CC(C)[C@]12CC(=O)[C@H](C)[C@H]1C2
not listed: [4] | [19]
inactive: all other assays above

O=C(O)C(Cl)Br (stereo not given)
active: [15] 4.91 µM
not listed: [4] | [7] | [16] | [20]
inactive: all other assays above

C(COCC1CO1)OCC1CO1 (stereo not given)
not listed: [4] | [8] | [13] | [14] | [15] | [20]
inactive: all other assays above

C=CC(=O)OCCN(C)C
not listed: [4] | [17] | [18] | [20]
inactive: all other assays above

CC(C)(C)c1cc(O)ccc1O
active: [1] 26.6 µM [middle of 4 runs] | [15] 3.86 µM | [10] 54.9 µM
not listed: [4] | [6] | [9] | [12] | [13] | [19] | [20]
inactive: all other assays above

N=C(N)[Se]
not listed: [4] | [12] | [17] | [18] | [19]
inactive: all other assays above

CC(Cl)(Cl)Cl
not listed: [4] | [17] | [18] | [19]
inactive: all other assays above

Cc1cc(OC(=O)N(C)C)nn1C(=O)N(C)C
not listed: [4] | [5] | [13] | [20]
inactive: all other assays above

S=C=S
not listed: [4] | [8] | [10] | [16] | [17] | [18]
inactive: all other assays above

O=C(Cl)C(Cl)(Cl)Cl
not listed: [4] | [19]
inactive: all other assays above

CC#Cc1cc(C)nc(Nc2ccccc2)n1
active: [1] 30.6 µM | [15] 34.3 µM
not listed: [4] | [11] | [12] | [16] | [17] | [18] | [19]
inactive: all other assays above

ClCOCCl
not listed: [4] | [12] | [19] | [20]
inactive: all other assays above
